Test results reported in PubChem BioAssay (NCI).
Compounds without any hit were thinned out: in the full panel of roughly 83,000, 20% have a hit.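 Each cell line was grown in a 96-well plate and treated with one concentration of compound for 48 hours. Values below 10 were considered active.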 A number with no mark means an inactive call.

Test system: HL-60(TB) leukemia
Test: NCI-60 one-dose screen, 48 h (100 = growth as untreated, 0 = no growth, -100 = all killed)
Conditions: 10 µM unless noted

Row | Structure (SMILES) | growth [%]
1 | O=C(c1cccc(Br)c1)N1CCN(c2ccnc3cc(Cl)ccc23)CC1 | 92.6
2 | NC(=O)CCC(C(=O)O)N1C(=O)c2ccc(O)cc2C1=O (stereo not given) | 134
3 | CCCCc1ccc(NC(=O)N(CCCl)N=O)cc1 | 98.8
4 | Nc1c(C(=O)Nc2ccccc2)sc2nc3c(cc12)C(=O)CCC3 | 19.4
5 | Cc1[nH]nc2c1C(c1cnn(C)c1)C(C#N)=C(N)O2 (stereo not given) | 99.5
6 | COc1cc(-c2c3c(cn2CCN2CCCCC2)-c2oncc2CC3)cc(OC)c1OC | 109
7 | Cc1cc(Nc2ccc(C(=O)N3CCCC3)cc2)nc(NCCCNc2ccnc3cc(Cl)ccc23)n1 | 84.4
8 | N#C/C(=C\c1ccc2c(c1)OCO2)c1ccccc1 | 62
9 | CC(C)n1c(/C=C/[C@@H](O)C[C@@H](O)CC(=O)O)c(-c2ccc(F)cc2)c2ccccc21 | 91.4
10 | Cn1cnc([N+](=O)[O-])c1Sc1nnc(-c2ccccc2)c(-c2ccccc2)n1 | 104
